Source: PubChem (National Center for Advancing Translational Sciences (NCATS))
Rows were chosen to be rich in hits. Some 7.3% of all compounds tested hit in one or more screens of this group.
HCV inhibitor: HCV inhibition; Huh7.5.1 HCVcc-Cre infection, luciferase reporter, 44 h; Potency, µM (series often up to 41.8 µM), inactives show at the highest dose activity change, negative = inhibition, most hits filed as inhibitors; 3.4% of 340,000 active; AID 651820; active means well fitted inhibition curve with a large enough effect; inconclusive means small, poorly fitted or top-dose-only effect, or another doubt; inactive means no such curve, though single readings can be large or run the other way; further: potency means the concentration at half of the fitted maximal effect
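After 44 h co-culture of compound, cells and HCVcc-Cre (~0.5 moi), substrate is added for 15 min at room temperature and luciferase measured over 15 sec. Cells were seeded at 1,000/well and pre-cultured 4 h.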
VACV mCherry inh: vaccinia inhibition (mCherry reporter); AID 720579; 0.63% of 310,000 active; Vaccinia virus mCherry reporter infection, fluorescence; Potency, µM (titrated, usually from 36.5 µM), for inactives: at the highest dose activity change, negative = inhibition, hits mostly inhibitors; calls by dose curve; tested in A549 cells; further: potency means the concentration at half of the fitted maximal effect; nearly all actives have a fitted effect of over 35% in size
FMDV inh: blocks foot and mouth disease virus; AID 1159524; 1.2% of 410,000 active; FMDV antiviral cell-based qHTS; Potency, µM (series often up to 57.9 µM), inactives show at the top dose activity change, negative = inhibition, hits mostly inhibitors; calls by dose curve; tested in HEK293T cells; further: read-out not given here; potency means the concentration at half of the fitted maximal effect; nearly all actives have a fitted effect of over 45% in size
HCMV antiviral: inhibitors of human cytomegalovirus. HFF cells, HCMV-luciferase reporter, 72 h; stronger effect = lower value. activity change, negative = inhibition, % at 57.5 µM. 4.5% of 410,000 active. AID 1259415; in the data active means activity change below about -60%; inconclusive means no clear call, values can overlap the other calls; inactive means above about -39%
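Human foreskin fibroblasts infected with luciferase-reporter HCMV at MOI 1 PFU/cell, compounds at two doses. Luciferase measured 72 h post infection; normalized to buffer-only basal and Salinomycin (10uM) controls.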
VACV Venus inh: inhibitors of vaccinia virus (Venus reporter); 0.46% of 330,000 active; Vaccinia virus Venus reporter expression, fluorescence; Potency, µM (top dose mostly 36.5 µM), inactives show at the top dose activity change, negative = inhibition, actives largely listed as inhibitors; calls by dose curve; tested in A549 cells; further: potency means the concentration at half of the fitted maximal effect; nearly all actives have a fitted effect of over 30% in size
The depositor's hits bear a star; i = inactive; ? = inconclusive; nt = no result given; [ ] = dose if it differs, or a comment. On the % scale 0 is the no-effect control and ±100 the full control effect.

SMILES	HCV inhibitor	VACV mCherry inh	FMDV inh	HCMV antiviral	VACV Venus inh
Cc1cc(N2CCOCC2)nc2ccc(NC(=S)NCCC(C)C)cc12	10µM*	?	-19%	-4	-28%
O=C1NCCc2c1[nH]c1c(Cl)ccc(Cl)c21	11µM*	-16%	-27%	-34	-24%
Cc1cc(C)nc(N2C(=O)CC(Cc3ccc(Cl)cc3)C2=O)n1 (stereo unspecified)	7%	i	-13%	-101*	-6%
Cc1ccc(S(=O)(=O)N2CCOCC2)cc1C(=O)Nc1ccc(N2CCCCCC2)cc1	5µM*	?	-13%	-64*	-27%
Cc1ccc(NS(=O)(=O)c2ccc(Cl)c(NC(=S)NC(=O)C3CCCCC3)c2)cc1Cl	11µM*	?	0%	13	?
COc1cccc(-n2c(SC)nnc2C2CCN(CCC(C)c3ccc(C)o3)CC2)c1 (stereo unspecified)	nt	-16%	-18%	nt	-5%
Cc1c(C(=O)C(=O)NCCC2=CCCCC2)c2ccccc2n1C	18%	-12%	20%	-62*	-9%
O=[N+]([O-])c1ccc(C=CC=Cc2ccccc2)cc1	nt	-3%	62%	38	-1%
CC1CC(C)CN(S(=O)(=O)c2ccc(C(=O)N(C)Cc3ccccc3)cc2)C1 (stereo unspecified)	?	nt	0%	-65*	nt
COc1ccccc1N1CCN(C(=O)Cn2c(=O)nc(-c3ccccc3)c3ccccc32)CC1	nt	-23%	?	-8	-28%
Cc1nn(-c2ccccc2)cc1/C=N/NC(N)=S	-8%	11µM*	49%	7	?
CCOC(=O)COc1coc(CN2CCN(c3ccccc3)CC2)cc1=O	17%	-8%	-3%	-61*	-6%
O=S(=O)(c1ccc(F)cc1)N1CCCC(c2nc(-c3ccc(F)cc3)no2)C1 (stereo unspecified)	?	-8%	-29%	-6	-16%
CC1=Nc2cc(C(=O)NC3CCC(C)CC3)ccc2Sc2c(C)ccc(C)c21 (stereo unspecified)	nt	?	33%	nt	-28%
Cn1nc(C(=O)NC2CCCN(Cc3ccccc3F)C2)c2ccccc2c1=O (stereo unspecified)	?	-15%	-24%	35	-12%
O=S(=O)(c1ccc2ccccc2c1)N1CCN(c2nc(-c3ccccc3)nc3ccccc23)CC1	nt	-13%	nt	nt	-16%
COCCNC(=O)Cc1c(C)c2c(cc(C)c3c(C(C)(C)C)coc32)oc1=O	?	?	?	-61*	?
O=C(c1ccccc1)c1ccc2nc(N3CCN(c4ccc(F)cc4)CC3)c3nncn3c2c1	nt	?	-15%	-67*	?
Cc1cc2ccccn2c1C(=O)c1ccc(F)cc1	?	-2%	-3%	-11	-19%
CCOc1ccc(CNC(=O)c2ccc(NC(=O)N3CCSc4ncccc43)cc2)cc1OC	nt	-6%	-22%	0	-9%
COc1cc(/C=N/N(C)c2ccccc2)ccc1O	?	-25%	44%	307	-20%
CN(C)/C=C1\N=C(c2ccccc2)OC1=O	?	i	20%	-22	-15%
CCc1ccc2c(CN3CCN(S(=O)(=O)c4ccccc4F)CC3)cc(=O)oc2c1	13µM*	-14%	?	-3	-11%
CC(NC(=O)c1cccc(Nc2nc3ccccc3n3nnnc23)c1)c1ccccc1 (stereo unspecified)	nt	?	?	-68*	10µM*
Cc1csc(NC(=O)c2cccc(S(=O)(=O)N3CCCCC3)c2)n1	-1%	-28%	-27%	36	-19%
SMILES	HCV inhibitor	VACV mCherry inh	FMDV inh	HCMV antiviral	VACV Venus inh
CCc1nnc(NC(=O)CCc2ccc(C)o2)s1	-17%	nt	0%	6	nt
Cc1cccc(NC(=O)c2nc[nH]c2C(=O)N(C)CCO)c1	nt	nt	nt	-19	nt
Cc1cc(C)c2c(C)c(C(=O)NCc3ccncc3)oc2c1	2µM*	nt	-27%	-6	nt
CCOc1ccc(CNCc2c(C(=O)O)n(Cc3ccc(OC)cc3)c3ccccc23)cc1	nt	-11%	-7%	?	-16%
COc1c(O)ccc(/C=N\NC(=O)c2ccc3c(c2)OCO3)c1[N+](=O)[O-]	-5%	nt	51%	65	nt
CCOc1ccccc1CNC(=O)c1cc2oc3ccccc3c2n1C	?	nt	1%	-85*	nt
Cc1ccc(CCC(=O)Nc2cc(Cl)ccc2Cl)o1	-24%	1%	4%	-97*	-7%
O=C1/C(=C/c2cccc([N+](=O)[O-])c2)CCc2ccccc21	3%	-15%	-18%	-9	-8%
Cc1sc2ncn(CC(=O)Nc3cccc(C(F)(F)F)c3)c(=O)c2c1S(=O)(=O)N1CCN(C)CC1	nt	-14%	-23%	-3	1%
Cc1ccc(NC(=O)CN2C(=O)c3ccccc3S2(=O)=O)c(C)c1	3%	-10%	13%	3	2%
N#Cc1sc2nc(C3CC3)cc(-c3ccc(Cl)cc3)c2c1N	?	4.5µM*	?	19	14µM*
O=C(NCc1ccc2c(c1)OCO2)c1ccc2c(c1)N(Cc1c(F)cccc1Cl)C(=O)c1ccccc1S2	nt	-2%[7.34 µM]	-3%	-3	3%[7.34 µM]
CC(=O)c1c(C)n(Cc2ccccc2Cl)c2ccc(O)cc12	-24%	-12%	?	-62*	0%
CCn1cc(CN2CCCC(C(=O)Nc3cccc(-c4cc5ccccc5[nH]4)c3)C2)c(C)n1 (stereo unspecified)	?	-27%	-14%	5	-28%
C[C@H]1[C@@H](c2ccccc2)Oc2c(Cl)cccc2S(=O)(=O)N1C	nt	nt	nt	-19	nt
COc1cc(-c2nc(SCC(=O)Nc3ccc4c(c3)OCO4)c(-c3ccccc3)[nH]2)cc(OC)c1OC	nt	-16%	3%	?	-15%
Cc1cccc(-c2nnc3n2N=C(c2ccccc2)CS3)c1	?	nt	-14%	?	nt
CCc1c(C)nc2ncnn2c1N1CCCC(C(=O)NCCc2ccc(OC)cc2)C1 (stereo unspecified)	?	nt	?	-68*	nt
O=C(CNC(=O)c1ccccc1)OCC(=O)c1cccc2ccccc12	nt	24%	nt	nt	-13%
CCOc1ccccc1CNC(=O)C1CCN(C(=O)N2CC(CC)Oc3ccc(C)cc32)CC1 (stereo unspecified)	nt	-8%	35µM*	16	-9%
COc1ccc(C(=O)CN2C(=O)c3ccccc3S2(=O)=O)cc1	2%	-2%	5.6µM*	-92*	-14%
C/C(Cn1cnc([N+](=O)[O-])n1)=N\NC(=O)c1ccccc1	5%	-5%	9%	4	-4%
COC(=O)c1ccccc1NC(=O)c1cnn2c1NC(=C1CC1)C=C2C(F)F	nt	-1%	nt	nt	-17%
CC(=O)C1=C(C)N(Cc2ccccc2)C(=O)N[C@H]1CCc1ccccc1	?	-30%	?	-93*	-20%
Cc1ccc(S(=O)(=O)/N=C(\CN2CCOCC2)N2CCCC2)cc1	2%	-16%	nt	28	-11%
Oc1ccccc1Nc1nc(NCc2ccco2)c2ccccc2n1	13µM*	nt	?	0	nt
COc1cccc(CNC(=O)CN2C(=O)N(c3c(C)cccc3C)S(=O)(=O)c3ccccc32)c1OC	nt	-9%	?	-13	-8%
CCc1cc(C(=O)NC2CCCN(Cc3ccccc3F)C2)n(C)n1 (stereo unspecified)	8.9µM*	nt	?	-34	nt
O=C(Nc1nc(-c2ccc(-c3ccccc3)cc2)cs1)C1=COCCO1	2%	?	-5%	-64*	?
O=C(c1ccc(Cl)c(S(=O)(=O)N2CCCCC2)c1)N1CCN(c2ccccc2)CC1	?	-9%	?	-77*	-19%
